Data from PubChem BioAssay (Tox21).
Inconclusive results are not listed. Calls of active or inactive are those of the source. Unless noted, calls come from the whole dose curve; as a rule, active = well fitted curve in the direction sought with a large enough effect in the repeat runs; inconclusive = weak or mixed curves; inactive = no such curve, though single readings can be large; an effect the other way counts as inactive or inconclusive.

Tests used:
[1] = A CellTox Green Cytotoxicity Assay to monitor cytotoxicity in HepG2 cells - 16 hour (AID 1224876); note: nearly all actives have a fitted effect of over 45% in size
Outline: (§1)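 Cytotoxicity was tracked as dead-cell DNA fluorescence in HepG2 cells treated with test compounds at 37 C; each time-point value comes from one kinetic series spanning 0, 8, 16, 24, 32 and 40 h.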

[2] = qHTS RealTime-Glo MT Cell Viability Assay in HepG2 cells - 32 hour (AID 1224877); note: nearly all actives have a fitted effect of over 55% in size
Outline: (§2)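 Real-time, nonlytic viability: 600 HepG2 cells/well mixed with NanoLuc enzyme plus prosubstrate; 5 h settle, compound (DMSO) added by pintool; luminescence monitored over 40 h at 37 C.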

[3] = qHTS RealTime-Glo MT Cell Viability Assay in HEK293 cells - 0 hour (AID 1224880); note: top concentration of the series differs between compounds; nearly all actives have a fitted effect of over 45% in size
Outline: (§3)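 Kinetic, non-lysing viability readout. Seed HEK293 (600/well) with reagent, incubate 5 h at 37 C/5% CO2, pin 23 nL compound in DMSO, incubate at 37 C, read luminescence at 0, 8, 16, 24, 32, 40 h.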

[4] = A CellTox Green Cytotoxicity Assay to monitor cytotoxicity in HEK293 cells - 32 hour (AID 1224881); note: nearly all actives have a fitted effect of over 40% in size
Outline: (§4)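 Real-time, in one plate: 600 HEK293 cells/well with dead-cell DNA dye, pinned compound after 5 h, 37 C incubation over 40 h; viable cells give no appreciable fluorescence.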

[5] = A CellTox Green Cytotoxicity Assay to monitor cytotoxicity in HepG2 cells - 0 hour (AID 1224882); note: nearly all actives have a fitted effect of over 35% in size
Outline: as §1

[6] = A CellTox Green Cytotoxicity Assay to monitor cytotoxicity in HEK293 cells - 8 hour (AID 1224884); note: nearly all actives have a fitted effect of over 35% in size
Outline: as §4

[7] = qHTS RealTime-Glo MT Cell Viability Assay in HepG2 cells - 16 hour (AID 1224885); note: nearly all actives have a fitted effect of over 50% in size
Outline: as §2

[8] = A CellTox Green Cytotoxicity Assay to monitor cytotoxicity in HEK293 cells - 16 hour (AID 1224888); note: nearly all actives have a fitted effect of over 35% in size
Outline: as §4

[9] = qHTS RealTime-Glo MT Cell Viability Assay in HepG2 cells - 0 hour (AID 1224889); note: nearly all actives have a fitted effect of over 50% in size
Outline: as §2

[10] = qHTS assay to identify small molecule antagonists of the androgen receptor (AR) signaling pathway using the MDA cell line in the presence of 0.5 nM R1881 - cell viability counter screen (AID 1259242); note: nearly all actives have a fitted effect of over 45% in size
Outline: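 Cells seeded at 3,000/well and allowed 5 hr at 37C, 0% CO2 before compound transfer and R1881 (0.5 nM final) addition; 16 hr later, live-cell protease fluorescence indicated cytotoxicity.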

[11] = molecular target: Estrogen receptor (Homo sapiens) (UniProt P03372); assay: qHTS assay to identify small molecule antagonists of the estrogen receptor alpha (ER-alpha) signaling pathway using the BG1 cell line in the presence of 0.1 nM 17-beta-estradiol (AID 1259244); note: nearly all actives have a fitted effect of over 50% in size
Outline: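 Luciferase signal from VM7Luc4E2 ERE-reporter cells, co-dosed with test compound and 0.1 nM final 17beta-estradiol for 22 h, read with ONE-Glo.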

[12] = qHTS assay to identify small molecule HDAC inhibitors (AID 1259364);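 note: wild-type HCT-116 cells with endogenous class I/II HDAC activity; top concentration of the series differs between compounds; nearly all actives have a fitted effect of over 45% in size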
Outline: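 HCT-116 wt cells, 1,500/well, overnight attach. Compounds (DMSO) 2 h, 37 °C. HDAC-Glo I/II, 30 min RT. Luminescence.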

[13] = A CellTox Green Cytotoxicity Assay to monitor cytotoxicity in HepG2 cells - 24 hour (AID 1224878); note: nearly all actives have a fitted effect of over 45% in size
Outline: as §1

[14] = A CellTox Green Cytotoxicity Assay to monitor cytotoxicity in HepG2 cells - 40 hour (AID 1224879); note: nearly all actives have a fitted effect of over 40% in size
Outline: as §1

[15] = A CellTox Green Cytotoxicity Assay to monitor cytotoxicity in HepG2 cells - 32 hour (AID 1224883); note: nearly all actives have a fitted effect of over 50% in size
Outline: as §1

[16] = qHTS RealTime-Glo MT Cell Viability Assay in HEK293 cells - 24 hour (AID 1224886)
Outline: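 Cells + reagent dispensed (600 cells/well, HEK293) → 5 h at 37 C/5% CO2 → 23 nL compound in DMSO pinned → 40 h at 37 C → luminescence read at 0, 8, 16, 24, 32, 40 h.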

[17] = qHTS RealTime-Glo MT Cell Viability Assay in HEK293 cells - 8 hour (AID 1224887)
Outline: as §3

[18] = A CellTox Green Cytotoxicity Assay to monitor cytotoxicity in HepG2 cells - 8 hour (AID 1224890); note: nearly all actives have a fitted effect of over 45% in size
Outline: as §1

[19] = qHTS assay to identify small molecule antagonists of the estrogen receptor alpha (ER-alpha) signaling pathway using the BG1 cell line in the presence of 0.1 nM 17-beta-estradiol - cell viability counter screen (AID 1259241); note: nearly all actives have a fitted effect of over 40% in size
Outline: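 CellTiter-Fluor read (30 min, 37C) on ER-alpha/ERE-luc VM7Luc4E2 cells; 22 hr compound treatment; agonist 0.1 nM E2 final; same-well multiplex.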

[20] = qHTS assay to identify small molecule phospholipidosis (PLD) inducers (AID 1259344; active = well fitted curve in the direction sought with a large enough effect; an effect the other way counts as inactive or inconclusive)
Outline: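 Cells (HepG2, 900 per well) attach for 4 h, receive LipidTOX Red and compound together, incubate 24 h at 37 C, are fixed 30 min with paraformaldehyde/Hoechst, then imaged at one site per well.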

Measured: Potency

Estrogen receptor (Homo sapiens), sequence (P03372 whole entry, looked up): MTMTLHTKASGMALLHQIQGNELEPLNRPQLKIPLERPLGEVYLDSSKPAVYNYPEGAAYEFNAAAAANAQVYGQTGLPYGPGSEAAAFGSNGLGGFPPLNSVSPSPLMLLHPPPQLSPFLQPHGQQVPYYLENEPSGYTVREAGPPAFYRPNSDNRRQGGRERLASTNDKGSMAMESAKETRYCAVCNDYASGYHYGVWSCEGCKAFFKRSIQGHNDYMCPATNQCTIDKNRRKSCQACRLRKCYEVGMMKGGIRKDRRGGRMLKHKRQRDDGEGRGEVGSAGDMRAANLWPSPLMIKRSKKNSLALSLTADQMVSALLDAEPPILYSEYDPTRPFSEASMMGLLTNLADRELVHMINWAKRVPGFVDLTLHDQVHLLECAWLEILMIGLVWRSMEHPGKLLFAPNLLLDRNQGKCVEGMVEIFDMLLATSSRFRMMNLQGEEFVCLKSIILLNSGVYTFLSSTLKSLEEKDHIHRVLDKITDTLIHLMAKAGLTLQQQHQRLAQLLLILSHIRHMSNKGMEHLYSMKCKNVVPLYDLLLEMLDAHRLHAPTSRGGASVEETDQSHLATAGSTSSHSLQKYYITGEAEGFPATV

Oc1ccccc1Cc1ccccc1O
not listed: [13] | [14] | [15] | [16] | [17] | [18] | [19] | [20]
inactive: all other assays above

Cc1nc2ccccc2c(=O)o1
not listed: [4] | [6] | [12] | [20]
inactive: all other assays above

CC(C)COC(=O)/C=C/c1ccccc1
not listed: [4] | [13] | [14] | [15] | [19] | [20]
inactive: all other assays above

O=C(CN1CCN(Cc2ccc3c(c2)OCO3)CC1)N1c2ccccc2Sc2ccccc21
not listed: [11] | [12] | [14] | [15]
inactive: all other assays above

CCCCCCCCCCCCC1CO1 (stereo unspecified)
not listed: [1] | [20]
inactive: all other assays above

CC(C)=CC(C)(C)C
not listed: [4] | [5] | [11] | [12] | [20]
inactive: all other assays above

CCOC(=O)CC(CC(=O)OCC)(OC(C)=O)C(=O)OCC
not listed: [4] | [5] | [11] | [12] | [20]
inactive: all other assays above
